From PubChem BioAssay (NCATS) come the findings set out here.

Each structure is given as a SMILES string. Records with an inconclusive call do not appear. Calls of active or inactive are those of the source. Calls come from the whole dose curve; as a rule, active = well fitted curve in the direction sought with a large enough effect; inconclusive = small, poorly fitted or top-dose-only effect, or another doubt; inactive = no such curve, though single readings can be large; an effect the other way counts as inactive or inconclusive. Positions of bridges follow the written chain, without caps; N, C: chain ends. Non-standard residues stand in square brackets, D forms with d. Residues, ends and D or L forms follow the SMILES beside them. ξ: configuration not given here. *: point of attachment. Octanoyl(6-Me) = CCC(C)CCCCC(=O)*; ξThr(3R) = C[C@@H](O)C(N)C(=O)O; dDab = NCC[C@@H](N)C(=O)O; Dab = NCC[C@H](N)C(=O)O

A short description of assay [1]: qHTS of pediatric cancer cell lines to identify multiple opportunities for drug repurposing: Primary screen for BT-12 cells (AID 1347101). Note: nearly all actives have a fitted effect of over 25% in size. Note: potency is the fitted concentration of half-maximal effect. The method, boiled down: (§1)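 Cells (500-1,000/well) rested 5 h, then received compounds for 48 h; metabolically active cells were measured by CellTiter-Glo luminescence. Final concentrations spanned up to 46 µM (MIPE, 11-point) or 0.59 nM-46 µM (NPC, 8-point) in primary screens, 11-point in follow-ups.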
On the technique in general: qHTS replaces the single test concentration by a dilution series.

A short description of assay [2]: qHTS of pediatric cancer cell lines to identify multiple opportunities for drug repurposing: Primary screen for Rh18 cells (AID 1347102). Note: nearly all actives have a fitted effect of over 65% in size. Note: potency is the fitted concentration of half-maximal effect. In short, it runs like this: as §1
A short description of assay [3]: qHTS of pediatric cancer cell lines to identify multiple opportunities for drug repurposing: Primary screen for OHS-50 cells (AID 1347103). Note: nearly all actives have a fitted effect of over 40% in size. Note: potency is the fitted concentration of half-maximal effect. In short, it runs like this:
as §1

Assay [4] can be described thus: qHTS of pediatric cancer cell lines to identify multiple opportunities for drug repurposing: Primary screen for RD cells (AID 1347104). Note: nearly all actives have a fitted effect of over 55% in size. Note: potency is the fitted concentration of half-maximal effect. The method, boiled down: (§2)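 Phenotypic viability qHTS, 48 h compound exposure, CellTiter-Glo luminescence read-out; multi-concentration dosing so that potency and efficacy derive directly from the primary screen's curves.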
A short description of assay [5]: qHTS of pediatric cancer cell lines to identify multiple opportunities for drug repurposing: Primary screen for Rh30 cells (AID 1347107). Note: nearly all actives have a fitted effect of over 75% in size. In short, it runs like this:
as §1

Assay [6] can be described thus: qHTS of pediatric cancer cell lines to identify multiple opportunities for drug repurposing: Primary screen for Rh41 cells (AID 1347108).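 For activity change, negative = cytotoxic: luminescence drop marks cytotoxic hits.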 Note: nearly all actives have a fitted effect of over 70% in size. Note: potency is the fitted concentration of half-maximal effect. In short, it runs like this: as §2
The nature of assay [7]: qHTS of pediatric cancer cell lines to identify multiple opportunities for drug repurposing: Confirmatory screen for NB1643 cells (AID 1347109). Note: nearly all actives have a fitted effect of over 45% in size. Note: potency is the fitted concentration of half-maximal effect. The method, boiled down:
as §1

A short description of assay [8]: qHTS of pediatric cancer cell lines to identify multiple opportunities for drug repurposing: Confirmatory screen for A673 cells (AID 1347110).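 Note: potency is the fitted concentration of half-maximal effect; cells exposed to compound for 48 h before the viability read; nearly all actives have a fitted effect of over 65% in size.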 In short, it runs like this: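 Cells plated at 500-1,000/well were treated five hours later with multi-point dilutions up to 46 µM final. After two days, CellTiter-Glo was added and luminescence read.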
A short description of assay [9]: qHTS of pediatric cancer cell lines to identify multiple opportunities for drug repurposing: Confirmatory screen for SK-N-MC cells (AID 1347111).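 Note: cells exposed to compound for 48 h before the readout; nearly all actives have a fitted effect of over 70% in size.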 Note: potency is the fitted concentration of half-maximal effect. In short, it runs like this:
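Seed 500-1,000 cells/well; rest 5 h at 37 degrees C. Pin-transfer compounds, 11-point titration. Incubate 48 h. Add CellTiter-Glo, 15 min RT, read luminescence.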

Assay [10] in a line: qHTS of pediatric cancer cell lines to identify multiple opportunities for drug repurposing: Confirmatory screen for BT-12 cells (AID 1347112). Note: potency is the fitted concentration of half-maximal effect; nearly all actives have a fitted effect of over 55% in size. In short, it runs like this: as §1
The nature of assay [11]: qHTS of pediatric cancer cell lines to identify multiple opportunities for drug repurposing: Confirmatory screen for LAN-5 cells (AID 1347113). Note: nearly all actives have a fitted effect of over 65% in size. Note: potency is the fitted concentration of half-maximal effect. The method, boiled down: as §1
Assay [12] can be described thus: qHTS of pediatric cancer cell lines to identify multiple opportunities for drug repurposing: Confirmatory screen for DAOY cells (AID 1347114). Note: nearly all actives have a fitted effect of over 65% in size. Note: potency is the fitted concentration of half-maximal effect. The method, boiled down: (§3)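 Viability measured as metabolically active cells via CellTiter-Glo luminescence following 48 hours of compound exposure, 11-point dilutions in confirmatory testing. 500-1,000 cells/well plated 5 hours before dosing; controls were DMSO and 2.3 µM bortezomib.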

The nature of assay [13]: qHTS of pediatric cancer cell lines to identify multiple opportunities for drug repurposing: Confirmatory screen for BT-37 cells (AID 1347117). Note: nearly all actives have a fitted effect of over 55% in size. Note: potency is the fitted concentration of half-maximal effect. The conditions noted are these: BT-37 pediatric cancer cells, viability; activity change, negative = cytotoxic: at 45.9 µM (top of the series). The method, boiled down:
as §1

The nature of assay [14]: qHTS of pediatric cancer cell lines to identify multiple opportunities for drug repurposing: Confirmatory screen for TC32 cells (AID 1347118). Note: potency is the fitted concentration of half-maximal effect. The method, boiled down: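 qHTS, TC32, 48 h drug treatment, CellTiter-Glo luminescence as a proxy for metabolically active cells; primary top concentration 46 µM (MIPE 11-pt, NPC 8-pt); confirmatory 11-pt.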
The nature of assay [15]: qHTS of pediatric cancer cell lines to identify multiple opportunities for drug repurposing: Confirmatory screen for MG 63 (6-TG R) cells (AID 1347119). Note: nearly all actives have a fitted effect of over 55% in size. Note: potency is the fitted concentration of half-maximal effect. The method, boiled down: as §1
Assay [16] can be described thus: qHTS of pediatric cancer cell lines to identify multiple opportunities for drug repurposing: Primary screen for control Hh wild type fibroblast cells (AID 1347106). In short, it runs like this:
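Viability after 48 h compound treatment at 37C, 500-1,000 cells/well, read as ATP luminescence with CellTiter-Glo. Primary screens used 11-point (MIPE, 0.78 nM-46 µM) or 8-point (NPC, 0.59 nM-46 µM) final concentrations; follow-up screens used 11-point dilutions.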

Assay [17] in a line: qHTS of pediatric cancer cell lines to identify multiple opportunities for drug repurposing: Confirmatory screen for SJ-GBM2 cells (AID 1347116). Note: nearly all actives have a fitted effect of over 60% in size. Note: potency is the fitted concentration of half-maximal effect. The method, boiled down: as §3
The nature of assay [18]: qHTS of pediatric cancer cell lines to identify multiple opportunities for drug repurposing: Confirmatory screen for control Hh wild type fibroblast cells (AID 1347121). Note: nearly all actives have a fitted effect of over 70% in size. In short, it runs like this: as §1
Assay [19] is described as follows: qHTS of pediatric cancer cell lines to identify multiple opportunities for drug repurposing: Primary screen for MG 63 (6-TG R) cells (AID 1347105). Note: nearly all actives have a fitted effect of over 50% in size. In short, it runs like this:
as §2

For `CCC(C(=O)O)C1CCC(C)C(C(C)C(O)C(C)C(=O)C(CC)C2OC3(C=CC(O)[C@@]4(CC[C@](C)(C5CC[C@@](O)(CC)C(C)O5)O4)O3)C(C)CC2C)O1` (some centres undefined), the Potency in assay [1] is 385 nM (active); in assay [2] it was 5.9 µM (active); in assay [3], 432 nM (active); in [4] it was 4.18 µM (active); in [6], 3.72 µM (active); in assay [7] it was 1.17 µM (active). Also, the Potency was 5.85 µM (active) in [8], 3.69 µM (active) in assay [10], 1.17 µM (active) in [11] and 3.29 µM (active) in assay [12]. Also, the Potency result in assay [5], in [9], in assay [13], in assay [14] and in [15] was “inactive” each time.

Turning to `CCC(C)CCCCC(=O)N[C@@H](CCN)C(=O)NC(C(=O)N[C@H](CCN)C(=O)N[C@@H]1CCNC(=O)C([C@@H](C)O)NC(=O)[C@@H](CCN)NC(=O)[C@@H](CCN)NC(=O)[C@@H](CC(C)C)NC(=O)[C@H](Cc2ccccc2)NC(=O)[C@H](CCN)NC1=O)[C@@H](C)O` (stereo partly drawn) ({Octanoyl(6-Me)}-[Dab][ξThr(3R)][dDab][dDab][Dab]F[dL][dDab][dDab][ξThr(3R)]; lactam 4-C), the Potency entry in assay [1], in assay [2], in assay [3], in assay [4], in assay [5] and in assay [6] was “inactive” throughout.

As for `Cc1onc(-c2ccccc2)c1C(=O)N[C@@H]1C(=O)N2[C@@H](C(=O)O)C(C)(C)S[C@@H]12`, the Potency result in assay [1], in [2], in assay [3], in assay [16] and in assay [5] was “inactive” each time.

Turning to `CCOC(=O)[C@@H](N)Cc1ccc(-c2cc(O[C@H](c3ccc(Cl)cc3-n3ccc(C)n3)C(F)(F)F)nc(N)n2)cc1`, the Potency in assay [1] is 30600 nM (active); in assay [2], 23.5 µM (active); in [3], 24300 nM (active); in assay [9], 32.9 µM (active); in assay [11], 23.3 µM (active); in assay [14] it was 23300 nM (active). For the same compound, the Potency entry in [16], in assay [12], in assay [17] and in assay [18] was “inactive” throughout.

On to `C#CCC(Cc1cnc2nc(N)nc(N)c2n1)c1ccc(C(=O)N[C@@H](CCC(=O)O)C(=O)O)cc1` (some centres undefined), for which the Potency in assay [1] was 48.5 nM (active); in assay [3], 109 nM (active); in [4] it was 0.0743 µM (active); in assay [10], 0.104 µM (active); in assay [12], 0.117 µM (active); in assay [14], 41.4 nM (active). For the same compound, the Potency entry in assay [2], in assay [16], in assay [5], in [6], in assay [7] and in assay [11] was “inactive” each time. The Potency entry in [15] and in [18] was “inactive” in each case.

As to `CC[C@@]1([C@@H]2O[C@@H]([C@H]3O[C@@](O)(CO)[C@H](C)C[C@H]3C)C[C@H]2C)CC[C@H]([C@]2(C)CC[C@]3(C[C@H](O)[C@@H](C)[C@@H]([C@@H](C)[C@@H](OC)[C@H](C)C(=O)O)O3)O2)O1`, the Potency is 106 nM (active) in assay [1]; 188 nM (active) in [3]; 0.362 µM (active) in assay [7]; 1.02 µM (active) in assay [8]; 1.15 µM (active) in assay [10]; 0.362 µM (active) in assay [11]. The Potency was 3.23 µM (active) in assay [12]; 1.15 µM (active) in assay [17]; 204 nM (active) in assay [13]; 288 nM (active) in [14]; 512 nM (active) in assay [15]. Also, the Potency entry in [2] and in [6] was “inactive” throughout.

On to `C[C@H](NC(=O)[C@@H](O)c1cc(F)cc(F)c1)C(=O)N[C@@H]1C(=O)N(C)c2ccccc2-c2ccccc21`, for which the Potency result in [1], in assay [2], in assay [3] and in [16] was “inactive” each time.

Turning to `O=C1c2cccc(O)c2C(=O)c2c(O)cc(CO)cc21`, the Potency entry in assay [1], in assay [2], in assay [3], in assay [19], in [16] and in [5] was “inactive” throughout. Moreover, the Potency entry in [6] was “inactive”.
